Laboratory results published in the supplement of paper PMC6555819.

Experiments:
Assay in all cases: PBM binding z-score (relative to random genomic background probes); higher = stronger binding; sequences stand for … in GC…GCGATTGACAGCGTAGAATGAAGG
[1] = tested on: FXR:RXRa (NR concentration 270 nM, RXRa partner concentration 90 nM)
In short: (§1)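 Binding z-scores take random background probes as their reference. They come from custom Agilent 4×180K protein-binding microarrays incubated 1 h with ligand-free nuclear receptor dimers, with antibodies against each partner (one per run) detecting binding. Scanned fluorescence was regression-normalized.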

[2] = tested on: LXRa:RXRa (NR concentration 270 nM, RXRa partner concentration 90 nM)
In short: as §1

[3] = tested on: LXRa homodimer (NR concentration 270 nM)
In short: as §1

[4] = tested on: LXRb:RXRa (NR concentration 270 nM, RXRa partner concentration 90 nM)
In short: as §1

[5] = tested on: LXRb homodimer (NR concentration 270 nM)
In short: as §1

[6] = tested on: PPARa:RXRa (NR concentration 270 nM, RXRa partner concentration 90 nM)
In short: as §1

[7] = tested on: PPARg:RXRa (NR concentration 180 nM, RXRa partner concentration 90 nM)
In short: as §1

[8] = tested on: PPARg:RXRa 270nM:90nM, anti-RXR (NR concentration 270 nM, RXRa partner concentration 90 nM)
In short: as §1

[9] = tested on: PPARg:RXRa 30nM:10nM, anti-RXR (NR concentration 30 nM, RXRa partner concentration 10 nM)
In short: as §1

[10] = tested on: PPARg:RXRa 90nM:30nM, anti-RXR (NR concentration 90 nM, RXRa partner concentration 30 nM)
In short: as §1

[11] = tested on: PPARg:RXRa DBDmut IVT, anti-RXR (DBD mutation: RXRa K156A/R161A, NR concentration 270 nM, RXRa partner concentration 90 nM)
In short: as §1

[12] = tested on: PPARg:RXRa IVT, anti-PPARg (NR concentration 270 nM, RXRa partner concentration 90 nM)
In short: as §1

[13] = tested on: PPARg DBDmut:RXRa IVT, anti-PPARg (DBD mutation: PPARg1 K132A/R137A, NR concentration 270 nM, RXRa partner concentration 90 nM)
In short: as §1

[14] = tested on: PPARg DBDmut IVT, anti-PPARg (DBD mutation: PPARg1 K132A/R137A, NR concentration 270 nM)
In short: as §1

[15] = tested on: PPARg homodimer (NR concentration 180 nM)
In short: as §1

[16] = tested on: PXR:RXRa (NR concentration 270 nM, RXRa partner concentration 90 nM)
In short: as §1

[17] = tested on: PXR homodimer (NR concentration 270 nM)
In short: as §1

[18] = tested on: RARa:RXR (NR concentration 270 nM, RXRa partner concentration 90 nM)
In short: as §1

[19] = tested on: RARa homodimer (NR concentration 270 nM)
In short: as §1

[20] = tested on: RARb:RXRa (NR concentration 270 nM, RXRa partner concentration 90 nM)
In short: as §1

Row | Sequence | PBM binding z-score [1] | PBM binding z-score [2] | PBM binding z-score [3] | PBM binding z-score [4] | PBM binding z-score [5] | PBM binding z-score [6] | PBM binding z-score [7] | PBM binding z-score [8] | PBM binding z-score [9] | PBM binding z-score [10] | PBM binding z-score [11] | PBM binding z-score [12] | PBM binding z-score [13] | PBM binding z-score [14] | PBM binding z-score [15] | PBM binding z-score [16] | PBM binding z-score [17] | PBM binding z-score [18] | PBM binding z-score [19] | PBM binding z-score [20]
1 | AGTCAAAGTTCAGGACGAGGTAACGAAAAGCACG | 4.17 | 3.54 | 0.921 | 1.92 | 0.307 | 3.39 | 4.87 | 5.02 | 2.18 | 4.04 | 0.0438 | 2.03 | 0.538 | 0.477 | 1.63 | 2.75 | 1.22 | 2.71 | 0.551 | 4.3
2 | CCGACTGGGACAAGGTTACCATAACGCACAGCCA | 0.29 | 0.604 | -0.141 | 0.507 | -0.706 | 1.49 | 1.92 | 2.18 | 0.494 | 1.59 | 2.14 | 2.07 | -0.366 | -0.958 | 0.825 | 0.206 | -0.361 | 0.82 | 0.13 | 0.882
3 | TCATATAGGTAATACAGGTGAAATTCGGCATCTA | 1.05 | 1.37 | 0.75 | 1.17 | 0.147 | 1.96 | 1.65 | 2.53 | 3.85 | 3.09 | 3.87 | 2.95 | 1.39 | 1.39 | 1.02 | 0.776 | 0.431 | 1.2 | 1.76 | 0.602
4 | GGAACGAGGGCATTCGATTTGATAGCATGGCGAT | 0.98 | 0.589 | -0.512 | 0.472 | -0.24 | 1.49 | 1.13 | 1.23 | 0.159 | 0.731 | 3.33 | 2.39 | 0.437 | -0.411 | 0.257 | 0.991 | 0.161 | 0.538 | -0.351 | 1.96
5 | CAAACTAGGTCACTGGAAGGTCAAAGTCCGCATG | 5.47 | 5.41 | 4.68 | 4.88 | 1.36 | 5.88 | 9.17 | 7.25 | 5.53 | 7.22 | 8.42 | 8.89 | 7.66 | 2.9 | 9.82 | 5.36 | 2.12 | 7.1 | 3.34 | 4.9
6 | ATCTCTAGGTAAAAGTTCACTGAATCCCGAGGAT | 1.74 | 2.79 | 2.51 | 1.79 | 1.07 | 4.85 | 8.64 | 8.64 | 7.7 | 9.26 | 2.27 | 4.44 | 1.42 | 1.19 | 1.29 | 3.44 | 2.38 | 2.99 | 1.08 | 2.97
7 | CCTTGCAGGCCAATCTGGGTCACTCAAGGCTTGA | 0.555 | 1.37 | -0.554 | 1.1 | -0.539 | 3.31 | 2.29 | 2.35 | -0.0639 | 1.2 | 4.87 | 5.67 | 0.0467 | -0.339 | 0.973 | 1.02 | -0.543 | 1.59 | -0.229 | 1.53
8 | TAGCCTAGGTCAGATCAGGCCAGTATACGCTATA | 2.57 | 1.55 | -0.196 | 0.898 | -0.239 | 1.69 | 0.794 | 0.923 | 0.0567 | 0.604 | 0.459 | 1.56 | 0.119 | -0.493 | 0.306 | 2.07 | -0.691 | 1.21 | -0.581 | 2.93
9 | TCTAATTGGTCACGGAGGTCACACACGACGGGTA | 3.62 | 4 | 2.74 | 3.75 | 1.6 | 4.35 | 4.51 | 5.01 | 4.41 | 5.06 | 2.78 | 4.04 | 1.67 | 1.69 | 3.37 | 4.81 | 1.7 | 4.76 | 2.23 | 4.2
10 | TCTTGTAGATCAGCGGGTTAAGAAAGCTGGCCAA | 0.495 | 0.126 | -0.31 | 0.0907 | 0.392 | 0.933 | -0.329 | 1.16 | 2.52 | 1.99 | 1.84 | 0.55 | -0.631 | 0.232 | 0.0922 | 0.359 | -0.369 | 0.653 | -0.539 | 0.032
11 | TAGCCTAGGTCATGCGGGCCAGTAGAGTGTCGGC | 4.11 | 3.32 | -0.00774 | 1.64 | -0.216 | 3.58 | 1.91 | 2.64 | 0.154 | 1.57 | 1.93 | 2.8 | -0.889 | -0.693 | 0.316 | 1.39 | -0.448 | 2.37 | -0.56 | 3.75
12 | GCTATTAGTTCAAAGGGCAACCGAATGATTCTCG | 2.78 | 2.89 | 0.929 | 2.17 | 0.2 | 3.79 | 4.51 | 5.96 | 5.32 | 6.42 | 0.957 | 1.81 | 0.146 | 0.19 | 2.2 | 3.21 | 1.29 | 4.32 | 1.11 | 3.3
13 | CCGACTGGGGCACAGGTTACCATACTCAGTACGA | 0.0382 | 0.072 | -0.0129 | 0.247 | -0.88 | 2.71 | 6.11 | 5.67 | 4.13 | 6.28 | 3.76 | 4.97 | -0.354 | -0.501 | 1.14 | 0.174 | -0.362 | 0.462 | 0.15 | 1.07
14 | CTCGAAAGGTCGGTTGAGGTGAGTACACGGATAA | 2.34 | 1.85 | -0.128 | 1.5 | -0.0877 | 2.77 | 0.546 | 1.4 | 0.191 | 0.951 | 0.186 | 0.928 | 0.39 | -0.276 | 0.988 | 3.2 | 0.172 | 2.11 | -0.296 | 3.15
